For 29 compounds, Potency results are on record in PubChem BioAssay (Tox21).

The nature of assay [1]: qHTS assay to identify small molecule agonists of the vitamin D receptor (VDR) signaling pathway - cell viability counter screen (AID 743224; active means well fitted curve in the direction sought with a large enough effect in the repeat runs; an effect the other way counts as inactive or inconclusive; further: series mostly up to about 63 µM; nearly all actives have a fitted effect of over 50% in size). Summed up: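 Compounds were pin-transferred onto VDR-bla cells plated 4 h earlier; following 16 h incubation at 37C, cell viability was quantified by CellTiter-Glo luminescence after 30 min at room temperature.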
Assay [2] in a line: qHTS assay to identify small molecule antagonists of the vitamin D receptor (VDR) signaling pathway - cell viability counter screen (AID 743225; active means well fitted curve in the direction sought with a large enough effect in the repeat runs; an effect the other way counts as inactive or inconclusive; further: nearly all actives have a fitted effect of over 50% in size). Summed up:
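Cytotoxicity toward the VDR-bla HEK 293T line was scored by ATP-based CellTiter-Glo luminescence, read in the wells already used for the beta-lactamase readout after 16 h compound treatment under 3 nM 1-alpha,25-dihydroxyvitamin D3 stimulation.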
In general terms: qHTS replaces the single test concentration by a dilution series.

Assay [3] can be described thus: qHTS assay to identify small molecule agonists of the NFkB signaling pathway - cell viability counter screen (AID 1159515). Further: series mostly up to about 61 µM; nearly all actives have a fitted effect of over 55% in size. Summed up:
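Parallel cytotoxicity counter screen in ME-180 cells carrying an NFkB-response-element beta-lactamase reporter, 2,000 cells/well. Compound exposure lasted 5 hr at 37 C, 5% CO2. Cell viability was quantified by CellTiter-Glo luminescence.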

Assay [4] is described as follows: qHTS assay to identify small molecule agonists of the endoplasmic reticulum stress response signaling pathway (AID 1159516; active means well fitted activation curve with a large enough effect in the signal ratio in the repeat runs, not every such curve was filed as active; the % refers to the signal ratio; further: potency means the concentration at half of the fitted maximal effect). Summed up:
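Using a HeLa line with an ESRE-driven beta-lactamase gene, agonist activity was measured by FRET substrate fluorescence (460 and 530 nm emission) after cells were treated with compounds for 5 hr at 37 C and 5% CO2.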

Assay [5] in a line: qHTS assay to identify small molecule agonists of the endoplasmic reticulum stress response signaling pathway - cell viability counter screen (AID 1159517).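 Further: HeLa cells carrying an ER stress response element beta-lactamase reporter; series mostly up to about 61 µM; nearly all actives have a fitted effect of over 50% in size.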 Summed up: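 Cytotoxicity of test compounds toward ESRE-bla HeLa cells was assessed after 5 hr exposure. The luminescent CellTiter-Glo signal was measured 30 min after reagent addition.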
The nature of assay [6]: qHTS assay to identify small molecule antagonists of the retinoid-related orphan receptor gamma (ROR-gamma) signaling pathway - cell viability counter screen (AID 1159520; active means well fitted curve in the direction sought with a large enough effect in the repeat runs; an effect the other way counts as inactive or inconclusive; further: nearly all actives have a fitted effect of over 50% in size; further: potency means the concentration at half of the fitted maximal effect). Summed up:
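Tet-on ROR gamma CHO cells (1,000/well) were plated 4 hr, given compounds in DMSO for 2 hr at 37 C, then induced with 1 uM final doxycycline for 16 hr. Viability was read as ATP by CellTiter-Glo luminescence after 30 min.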

Assay [7] is described as follows: qHTS assay to identify small molecule agonists of the AP-1 signaling pathway (AID 1159526).
Assay [8] addresses Retinoic acid receptor RXR-alpha (Homo sapiens) (UniProt P19793). The experiment in a line: qHTS assay to identify small molecule agonists of the RXR signaling pathway (AID 1159527). Further: nearly all actives have a fitted effect of over 35% in size. Summed up: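 Reporter activation is measured as beta-lactamase activity via FRET substrate cleavage (emission 460/530 nm) in HEK 293T cells expressing an RXR-alpha-driven bla construct, following 16 hr compound exposure at 37 C.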

Assay [9] can be described thus: qHTS assay to identify small molecule agonists of the AP-1 signaling pathway - cell viability counter screen (AID 1159525). Further: nearly all actives have a fitted effect of over 55% in size. The method in brief: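 Each titration point was normalised to DMSO and tetra n-octyl ammonium bromide controls. The read was Cell Titer Glo luminescence after 30 min at RT, following 5 h compound exposure of ME-180 AP-1-bla cells at 37 °C.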

The target in assay [10] is Nuclear receptor ROR-gamma (Homo sapiens) (UniProt P51449). Kind of assay: qHTS assay to identify small molecule antagonists of the retinoid-related orphan receptor gamma (ROR-gamma) signaling pathway (AID 1159521; active means well fitted curve in the direction sought with a large enough effect in the repeat runs; an effect the other way counts as inactive or inconclusive; further: nearly all actives have a fitted effect of over 50% in size; further: potency means the concentration at half of the fitted maximal effect). Summed up:
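Readout: ONE-Glo luciferase luminescence, 30 min at room temperature. System: Tet-on RORγ CHO, RORE-LUC. Sequence: compound 2 h, doxycycline 1 uM final, 16 h at 37 C.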

Each structure is given as a SMILES string. Results filed as inconclusive are left out. Values without a mark were called inactive. Calls of active or inactive are those of the source. Unless noted, the call rests on the fitted dose curve.

Retinoic acid receptor RXR-alpha (Homo sapiens), sequence (P19793 whole entry, looked up): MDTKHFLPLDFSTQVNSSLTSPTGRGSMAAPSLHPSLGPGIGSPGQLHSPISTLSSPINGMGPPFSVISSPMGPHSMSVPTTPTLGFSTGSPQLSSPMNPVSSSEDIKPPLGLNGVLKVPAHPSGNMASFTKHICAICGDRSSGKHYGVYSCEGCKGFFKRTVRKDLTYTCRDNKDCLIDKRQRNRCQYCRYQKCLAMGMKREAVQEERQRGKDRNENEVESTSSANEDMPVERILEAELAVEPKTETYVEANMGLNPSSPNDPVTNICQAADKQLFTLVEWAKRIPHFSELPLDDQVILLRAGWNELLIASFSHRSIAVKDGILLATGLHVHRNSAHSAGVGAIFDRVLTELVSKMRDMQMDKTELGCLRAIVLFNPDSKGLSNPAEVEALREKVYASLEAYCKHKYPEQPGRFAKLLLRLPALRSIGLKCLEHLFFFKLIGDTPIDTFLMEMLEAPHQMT

For `O=C1OC(CN2CCOCC2)CN1/N=C/c1ccc([N+](=O)[O-])o1` (stereo unspecified), the Potency entry in assay [1], in assay [2], in assay [3], in [4], in [5] and in assay [6] was “inactive” in each case. Besides, the Potency entry in assay [7] and in [8] was “inactive” in each case.

For `Nc1cccc(S(=O)(=O)c2cccc(N)c2)c1`, the Potency entry in assay [1], in assay [2], in [3], in assay [4], in assay [5] and in [6] was “inactive” throughout. The Potency entry in assay [7] and in assay [8] was “inactive” in each case.

`NC(=O)C(c1ccccc1)(c1ccccc1)[C@@H]1CCN(CCc2ccc3c(c2)CCO3)C1`: the Potency result in [2], in assay [3], in [4], in assay [5], in assay [9] and in assay [7] was “inactive” each time.

In the case of `CCC(Cl)CCC(Cl)C(Cl)CC(Cl)C(Cl)C(Cl)CCl` (stereo unspecified), the Potency result in assay [2], in assay [3], in assay [5], in [6], in [10] and in assay [8] was “inactive” each time.

As for `CC(=O)[O][Al]`, the Potency entry in [1], in assay [2], in assay [3], in [4], in assay [5] and in [9] was “inactive” each time. The Potency entry in assay [7] is “inactive”.

In the case of `CC(C)(CO)[N+](=O)[O-]`, the Potency entry in assay [1], in [2], in assay [3], in [4], in [5] and in assay [9] was “inactive” in each case. For the same compound, the Potency entry in assay [7] and in assay [8] was “inactive” each time.

`COc1cc2c(cc1OC)C(C(C(=O)N(CCc1ccc(OC)c(OC)c1OC)CCc1ccc(OC)c(OC)c1OC)c1ccccc1)=NCC2` (stereo unspecified): the Potency entry in assay [1], in assay [2], in [3], in assay [5], in [6] and in assay [10] was “inactive” in each case. Further, the Potency result in assay [7] and in [8] was “inactive” in each case.

Take `Cc1cccc(Nc2ccccc2)c1`: the Potency entry in assay [2], in [3], in assay [4], in assay [5] and in [10] was “inactive” throughout.

Take `CC1OC(=O)C(C)OC1=O` (stereo unspecified): the Potency result in assay [1], in assay [2], in [3], in assay [4], in assay [5] and in assay [7] was “inactive” each time. Further, the Potency result in assay [8] was “inactive”.

Take `O=C1CCC(=O)O1`: the Potency result in [1], in assay [2], in assay [3], in assay [4], in assay [5] and in [9] was “inactive” in each case. Moreover, the Potency entry in assay [7] and in assay [8] was “inactive” each time.

For `CCCCc1nc2cccnc2n1Cc1ccc(-c2ccccc2-c2nnn[nH]2)cc1`, the Potency result in assay [1], in assay [2], in assay [3], in assay [4], in assay [5] and in assay [9] was “inactive” in each case. Besides, the Potency result in [7] is “inactive”.

Take `Cc1ccc(N=Nc2c(O)c(C(=O)O)cc3ccccc23)c(S(=O)(=O)O)c1`: the Potency result in assay [2], in assay [3], in assay [4], in assay [5], in assay [9] and in [8] was “inactive” throughout.

Regarding `COc1ccc(C(=O)c2ccc(OC)cc2O)c(O)c1`, the Potency result in assay [2], in [3], in assay [4], in assay [5], in [10] and in [9] was “inactive” each time. Also, the Potency result in assay [7] is “inactive”.

Turning to `OCc1cc(C(O)CNCCCCCCOCCCCc2ccccc2)ccc1O` (stereo unspecified), the Potency entry in assay [3], in assay [4], in assay [5] and in assay [9] was “inactive” each time.

In the case of `CCCCC(CC)COC(=O)COc1ccc(Cl)cc1Cl` (stereo unspecified), the Potency entry in assay [1], in assay [2], in assay [3], in [4], in [5] and in [9] was “inactive” throughout. Also, the Potency entry in assay [7] and in assay [8] was “inactive” in each case.

`CCOC(=O)C(F)(F)F`: the Potency result in assay [1], in assay [3], in assay [4], in assay [5], in [9] and in assay [7] was “inactive” each time. In addition, the Potency entry in assay [8] was “inactive”.

Consider `C=CC(=O)OCCOCCOC(=O)C=C`, for which the Potency entry in assay [3] and in [5] was “inactive” each time. The Potency in [6] is 13.7 µM (active).

On to `COc1ccc(-c2nc3ccc(C4=NNC(=O)CC4C)cc3[nH]2)cc1` (stereo unspecified), for which the Potency result in assay [1], in assay [3], in assay [4], in assay [5], in assay [10] and in [7] was “inactive” throughout.

Take `COc1cc(Cl)c(OC)cc1N`: the Potency entry in assay [1], in assay [2], in assay [3], in assay [4], in assay [5] and in assay [9] was “inactive” each time. In addition, the Potency entry in assay [7] and in assay [8] was “inactive” in each case.

As to `CN(C)c1ccc(C(c2ccccc2)c2ccc(N(C)C)cc2)cc1`, the Potency entry in assay [2], in assay [3], in assay [5], in [6] and in [7] was “inactive” in each case. In assay [10], the Potency was 27.3 µM (active).

For `CC1=CC[C@H](C(C)C)C=C1`, the Potency result in [3], in assay [4], in assay [5], in assay [9], in assay [7] and in assay [8] was “inactive” in each case.

As to `OC[C@H]1O[C@@H](OCCc2ccc(O)cc2)[C@H](O)[C@@H](O)[C@@H]1O`, the Potency result in [1], in assay [2], in assay [3], in [4], in assay [5] and in assay [9] was “inactive” throughout. Besides, the Potency entry in [7] and in assay [8] was “inactive” throughout.

In the case of `O=C(O)c1ccco1`, the Potency result in assay [1], in assay [3], in [4], in assay [5], in assay [9] and in [7] was “inactive” throughout. Besides, the Potency entry in [8] was “inactive”.

`CCN(CC)c1ccc2c(-c3ccccc3C(=O)O)c3ccc(=[N+](CC)CC)cc-3oc2c1`: the Potency entry in [2], in [3], in assay [4], in [5], in assay [10] and in assay [9] was “inactive” throughout.

Regarding `Cn1c(=O)cc(Oc2ccc(F)cc2F)c2cnc(NCC(C)(C)O)nc21`, the Potency entry in assay [2], in assay [3], in assay [4], in assay [5], in assay [9] and in assay [7] was “inactive” each time.

On to `O=C(NCC1CN(c2ccc(N3CCOCC3=O)cc2)C(=O)O1)c1ccc(Cl)s1` (stereo unspecified), for which the Potency entry in assay [1], in assay [2], in assay [3], in assay [4], in assay [5] and in assay [7] was “inactive” throughout. Besides, the Potency entry in [8] was “inactive”.

On to `Brc1c2ccccc2cc2ccccc12`, for which the Potency result in [1], in assay [2], in assay [3], in [5], in assay [9] and in assay [7] was “inactive” each time. Further, the Potency result in [8] is “inactive”. In addition, the Potency in assay [4] is 49.5 µM (active).

Turning to `O=C(O)c1ccc(S(=O)(=O)O)cc1C(=O)O`, the Potency entry in assay [1], in assay [2], in [3], in [4], in [5] and in assay [9] was “inactive” each time. For the same compound, the Potency result in assay [7] and in [8] was “inactive” each time.

On to `COC(C)OC`, for which the Potency entry in [2], in assay [3], in [4], in assay [5], in [9] and in assay [7] was “inactive” in each case. Moreover, the Potency result in assay [8] is “inactive”.
